Laboratory results reported in PubChem BioAssay.
Active and inactive are the calls of the source.

Key:
Albumin (Bos taurus) = Albumin (Bos taurus) (UniProt P02769); assay: compounds binding labelled BSA control protein – biochemical, small-molecule microarray, Alexa647 label, 635/667 nm fluorescence, artefact control for SMM control protein annotation, profiling panel (AID 1118); details: BSA-A647 binding, fluorescence 635 nm, higher = more signal;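 further: score merges 667 nm emission intensity and signal-to-noise per printed compound spot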
[1] = probe aXIP binding to arrayed compounds – biochemical, NeuroSMM set, 635/667 nm fluorescence, primary screen (AID 1119); details: small-molecule microarray, higher = more signal, called active from +8 up or from −8 down;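 further: probe is the protein aXip251-270 applied at 1 µg/mL to compound-printed slides; binding of probe to printed compounds measured as 667 nm fluorescence plus signal to noise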
[2] = probe aNOTCH3 binding on compound microarray – biochemical, small-molecule microarray, 635/667 nm fluorescence, primary screen (AID 1120); details: higher = more signal;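 further: probe is a biotin-tagged antibody raised against NOTCH3 rather than NOTCH3 protein; score merges spot fluorescence near 667 nm with spot signal to noise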
[3] = probe aNOTCH2 binding on compound microarray – biochemical, small-molecule microarray, 635/667 nm fluorescence, primary screen (AID 1121); details: higher = more signal;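 further: score merges feature fluorescence read at 667 nm with its signal to noise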
[4] = molecular target: Carbonic anhydrase 2 (Homo sapiens) (UniProt P00918); assay: compounds binding carbonic anhydrase 2 – biochemical, small-molecule microarray, Alexa647-labelled CAII, profiling panel (AID 1122); details: CAII-A647 binding fluorescence, higher = more signal
[5] = COS7 lysate on small-molecule microarray, probe aHis, 635 nm (AID 1123); details: COS7 cell lysate, fluorescence, higher = more signal;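 further: z-score combines 667nm fluorescence intensity with signal-to-noise per printed compound spot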
[6] = probe aLAP1 signal on lysate-treated microarray – cell lysate, small-molecule microarray, COS7 lysate, primary screen (AID 1124); details: probe aLAP1, fluorescence, higher = more signal;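 further: lysate comes from COS7 cells expressing LAP1 and is applied at 0.3 µg/mL; score merges spot fluorescence near 667 nm with signal-to-noise over triplicate slides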
Sam68 (KHDRBS1) = assay: compounds binding KHDRBS1 protein – biochemical, small-molecule microarray, 635 nm fluorescence, primary screen (AID 1125); details: higher = more signal;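 further: score merges 667 nm channel intensity with signal to noise over triplicate slides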
[7] = system: Chordin-like protein 2 (CHRDL2); assay: compounds binding chordin-like 2 – biochemical, small-molecule microarray, 635 nm fluorescence, primary screen (AID 1126); details: fluorescence 635 nm, higher = more signal;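 further: printed compound slides probed with Chrdl2 protein at 4 µg/mL for 1 h at 4 C; score merges 667 nm emission intensity with signal to noise over three replicate slides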
[8] = molecular target: Concanavalin-A (Canavalia ensiformis) (UniProt P02866); assay: compounds binding concanavalin A lectin – biochemical, small-molecule microarray, Alexa647 label, 635 nm, artefact control for SMM control protein annotation, primary screen (AID 1127); details: ConA-A647 binding fluorescence, higher = more signal;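 further: z combines 667 nm emission intensity with signal-to-noise across three replicate slides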
[9] = compounds binding Alexa647 anti-His antibody – biochemical, small-molecule microarray, 635 nm fluorescence, artefact control for SMM control protein annotation, primary screen (AID 1128); details: higher = more signal;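 further: score merges feature fluorescence with signal-to-noise for each printed compound spot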
[10] = system: Human papillomavirus type 1a E7 protein (residues 1-88); assay: HPV1a E7 small-molecule binders, primary screen, biochemical, small-molecule microarray, residues 1-88, 635 nm (AID 1129); details: small-molecule microarray binding, fluorescence 635 nm; higher = more signal
[11] = molecular target: Focal adhesion kinase 1 (Homo sapiens) (UniProt Q05397); assay: PTK2 protein binding on printed compound slides – biochemical, small-molecule microarray, 635/667 nm fluorescence, BSA, DTT, primary screen (AID 1130); details: 635 nm fluorescence, higher = more signal;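 further: composite of spot emission at 667 nm and signal to noise over triplicate slides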
[12] = system: Fibrinogen (Alexa647-labelled); assay: Alexa647-fibrinogen binding to printed small molecules – biochemical, small-molecule microarray, 635/667 nm fluorescence, artefact control for SMM control-protein annotation, profiling panel (AID 1131); details: fibrinogen-A647 binding fluorescence, higher = more signal;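 further: z-score merges 667 nm fluorescence with per-spot signal-to-noise over triplicate slides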
[13] = molecular target: Follistatin (Homo sapiens) (UniProt P19883); assay: FST protein binding to printed compounds – biochemical, small-molecule microarray, 635/667 nm fluorescence, primary screen (AID 1132); details: 635 nm fluorescence, higher = more signal
[14] = molecular target: Fibroblast growth factor 2 (Homo sapiens) (UniProt P09038); assay: basic fibroblast growth factor binding to printed compounds – biochemical, small-molecule microarray, 635/667 nm fluorescence, primary screen (AID 1133); details: FGF2, fluorescence 635/667, higher = more signal
[15] = JC-1 mitochondrial potential readout, lung cancer cells – cell-based, A549, JC-1 fluorescence, basal, 24 h, 100 nL, profiling panel (AID 1138); details: higher = more signal;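 further: A549 lung adenocarcinoma cells under basal conditions with no added stimulus; test concentration not given here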
Lefty1 = Lefty1 protein binding to printed compounds – biochemical, small-molecule microarray, 635/667 nm fluorescence, primary screen (AID 1139); details: fluorescence 635/667, higher = more signal
[16] = system: wheat germ agglutinin (Triticum aestivum), Alexa647-labelled; assay: Alexa647-WGA lectin binding to printed small molecules – biochemical, small-molecule microarray, 635/667 nm fluorescence, artefact control for SMM control-protein annotation, profiling panel (AID 1140); details: WGA-A647 binding, 635 nm fluorescence, higher = more signal;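 further: score merges 667 nm feature emission with signal to noise over triplicate slides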
[17] = molecular target: Luciferin 4-monooxygenase (Photinus pyralis) (UniProt P08659); assay: inhibition of purified Photinus pyralis luciferase – biochemical, luminescence, purified enzyme, 2006 set, primary screen (AID 1141); details: purified firefly luciferase, SteadyGlo luminescence, 30 min; higher = more signal, called active from +8 up or from −8 down;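 further: cell-free assay with purified firefly luciferase at 100 ng per well in PBS; test concentration not given here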
Chain of Luciferin 4-monooxygenase (Photinus pyralis) (P08659 whole entry, looked up): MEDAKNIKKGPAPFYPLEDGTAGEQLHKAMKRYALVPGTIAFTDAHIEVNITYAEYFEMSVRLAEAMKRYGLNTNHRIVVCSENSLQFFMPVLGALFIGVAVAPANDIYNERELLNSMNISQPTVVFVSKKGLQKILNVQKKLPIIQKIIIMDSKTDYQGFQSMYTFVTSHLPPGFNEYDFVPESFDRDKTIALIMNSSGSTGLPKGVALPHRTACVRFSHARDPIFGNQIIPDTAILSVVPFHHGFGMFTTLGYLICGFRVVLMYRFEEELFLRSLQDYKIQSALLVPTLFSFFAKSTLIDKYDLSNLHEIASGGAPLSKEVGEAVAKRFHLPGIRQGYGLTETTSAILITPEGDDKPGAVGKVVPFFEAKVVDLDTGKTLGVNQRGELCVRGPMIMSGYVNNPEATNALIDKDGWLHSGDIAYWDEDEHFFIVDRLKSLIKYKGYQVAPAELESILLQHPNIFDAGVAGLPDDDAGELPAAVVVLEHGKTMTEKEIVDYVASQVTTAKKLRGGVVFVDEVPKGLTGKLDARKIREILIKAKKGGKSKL

Chain of Follistatin (Homo sapiens) (P19883 whole entry, looked up): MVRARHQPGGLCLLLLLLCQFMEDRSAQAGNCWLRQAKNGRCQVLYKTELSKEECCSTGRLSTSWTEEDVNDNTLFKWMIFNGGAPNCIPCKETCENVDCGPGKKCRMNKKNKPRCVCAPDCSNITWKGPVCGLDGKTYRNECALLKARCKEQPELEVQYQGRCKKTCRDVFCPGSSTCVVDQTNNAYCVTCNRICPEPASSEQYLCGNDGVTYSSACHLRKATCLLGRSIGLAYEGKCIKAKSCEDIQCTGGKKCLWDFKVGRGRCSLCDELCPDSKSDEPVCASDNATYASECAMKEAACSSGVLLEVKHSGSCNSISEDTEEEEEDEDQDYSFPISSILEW
Chain of Albumin (Bos taurus) (P02769 whole entry, looked up): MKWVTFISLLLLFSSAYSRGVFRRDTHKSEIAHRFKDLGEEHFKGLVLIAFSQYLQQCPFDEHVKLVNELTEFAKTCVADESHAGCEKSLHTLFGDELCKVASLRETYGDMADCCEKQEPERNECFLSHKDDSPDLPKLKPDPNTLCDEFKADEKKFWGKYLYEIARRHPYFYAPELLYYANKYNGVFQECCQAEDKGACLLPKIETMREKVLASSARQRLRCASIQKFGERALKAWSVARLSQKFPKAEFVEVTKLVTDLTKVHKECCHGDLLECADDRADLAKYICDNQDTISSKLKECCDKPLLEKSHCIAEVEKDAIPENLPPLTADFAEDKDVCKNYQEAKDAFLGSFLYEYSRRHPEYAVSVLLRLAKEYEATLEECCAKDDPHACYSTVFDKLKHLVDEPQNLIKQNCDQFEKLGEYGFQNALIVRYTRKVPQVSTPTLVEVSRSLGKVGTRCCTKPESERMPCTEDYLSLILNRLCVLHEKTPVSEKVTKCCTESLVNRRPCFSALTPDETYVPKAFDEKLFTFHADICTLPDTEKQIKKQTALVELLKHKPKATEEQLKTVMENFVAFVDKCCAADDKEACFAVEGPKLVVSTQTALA
Chain of Fibroblast growth factor 2 (Homo sapiens) (P09038 whole entry, looked up): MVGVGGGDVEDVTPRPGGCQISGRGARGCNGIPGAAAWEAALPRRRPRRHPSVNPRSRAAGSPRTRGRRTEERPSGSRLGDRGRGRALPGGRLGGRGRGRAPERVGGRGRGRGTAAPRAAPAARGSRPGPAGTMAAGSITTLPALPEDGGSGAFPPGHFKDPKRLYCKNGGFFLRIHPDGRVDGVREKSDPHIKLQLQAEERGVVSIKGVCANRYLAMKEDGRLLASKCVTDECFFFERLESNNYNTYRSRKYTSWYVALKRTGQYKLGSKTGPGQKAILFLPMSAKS
Chain of Focal adhesion kinase 1 (Homo sapiens) (Q05397 whole entry, looked up): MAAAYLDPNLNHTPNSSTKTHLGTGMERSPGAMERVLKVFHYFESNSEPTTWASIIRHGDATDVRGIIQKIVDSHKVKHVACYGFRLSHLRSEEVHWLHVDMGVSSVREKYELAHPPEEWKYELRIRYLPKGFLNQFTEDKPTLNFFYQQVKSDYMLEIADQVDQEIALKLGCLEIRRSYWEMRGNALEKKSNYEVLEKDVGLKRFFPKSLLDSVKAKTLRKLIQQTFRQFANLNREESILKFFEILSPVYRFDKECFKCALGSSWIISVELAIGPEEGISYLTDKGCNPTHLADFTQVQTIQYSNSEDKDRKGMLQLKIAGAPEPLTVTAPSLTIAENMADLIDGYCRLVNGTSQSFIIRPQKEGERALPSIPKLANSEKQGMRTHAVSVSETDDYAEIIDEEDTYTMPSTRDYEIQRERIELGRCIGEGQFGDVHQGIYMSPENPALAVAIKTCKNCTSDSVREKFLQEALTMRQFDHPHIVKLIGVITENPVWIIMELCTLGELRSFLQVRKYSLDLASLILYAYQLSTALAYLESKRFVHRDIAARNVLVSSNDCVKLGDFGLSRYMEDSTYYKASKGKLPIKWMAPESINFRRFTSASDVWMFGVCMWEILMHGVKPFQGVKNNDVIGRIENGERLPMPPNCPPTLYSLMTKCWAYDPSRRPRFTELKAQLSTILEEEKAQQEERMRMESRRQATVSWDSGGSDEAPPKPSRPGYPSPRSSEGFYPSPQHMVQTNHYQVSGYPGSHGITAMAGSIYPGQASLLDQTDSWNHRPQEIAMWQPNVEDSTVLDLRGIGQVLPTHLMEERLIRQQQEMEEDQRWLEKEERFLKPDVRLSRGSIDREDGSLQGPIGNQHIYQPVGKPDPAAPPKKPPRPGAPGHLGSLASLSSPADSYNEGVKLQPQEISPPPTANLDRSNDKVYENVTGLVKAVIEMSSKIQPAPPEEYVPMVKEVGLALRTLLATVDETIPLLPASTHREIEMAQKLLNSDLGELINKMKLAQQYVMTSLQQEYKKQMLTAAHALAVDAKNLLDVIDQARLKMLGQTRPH
Chain of Concanavalin-A (Canavalia ensiformis) (P02866 whole entry, looked up): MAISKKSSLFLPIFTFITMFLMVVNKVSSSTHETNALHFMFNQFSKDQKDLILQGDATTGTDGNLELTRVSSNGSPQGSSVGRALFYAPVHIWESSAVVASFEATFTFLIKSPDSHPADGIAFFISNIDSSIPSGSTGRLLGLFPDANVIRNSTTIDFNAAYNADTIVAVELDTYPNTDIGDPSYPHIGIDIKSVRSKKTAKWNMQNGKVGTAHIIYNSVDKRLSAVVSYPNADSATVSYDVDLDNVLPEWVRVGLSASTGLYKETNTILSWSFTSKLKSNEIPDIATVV

Structure (SMILES)	composite z-score (Albumin (Bos taurus))	composite Z-score [1]	composite z-score [2]	composite z-score [3]	composite z-score [4]	composite z-score [5]	composite z-score [6]	composite z-score (Sam68 (KHDRBS1))	composite z-score [7]	composite z-score [8]	composite z-score [9]	composite z-score [10]	composite z-score [11]	composite z-score [12]	composite z-score [13]	composite z-score [14]	z-score [15]	composite z-score (Lefty1)	composite z-score [16]	z-score [17]
CCCC=C(CCC)[C@@H](NC(=O)c1ccc(C(F)(F)F)cc1)c1ccc(C(F)(F)F)cc1	1.01	-0.523 (inactive)	0.326	0.105	0.205	2.94	-0.0554	1.31	-0.748	1.07	0.549	1.23	0.156	1	0.384	-0.635	2.65	0.131	1.38	2.29 (inactive)
COc1cc(CO)cc(I)c1O[C@H]1C=C(C(=O)NCCO)C[C@@H](NC2CCCCCC2)[C@@H]1O	0.441	-0.228 (inactive)	0.106	-0.161	0.579	-0.103	0.993	1.33	0.714	0.747	0.34	1.14	-0.433	0.794	0.931	1.01	1.88	1.37	0.246	4.69 (inactive)
CCCNC(=O)[C@@]1(c2ccc([N+](=O)[O-])cc2)CC(=O)N(C(C)C)[C@@H]1c1ccc(CO)cc1	0.667	-0.0527 (inactive)	-0.344	-0.0876	0.801	1.7	0.188	-0.626	-1.54	-0.536	0.736	0.143	0.856	-1.19	-0.742	-0.914	-0.837	-0.844	1.19	-0.113 (inactive)
COCCCN1C(=O)[C@@]2(c3ccc([N+](=O)[O-])cc3)CC(=O)N(CC34CC5CC(CC(C5)C3)C4)[C@@H]2c2ccc(CO)cc21	-0.0098	0.208 (inactive)	-0.101	-0.0666	0.48	0.373	0.991	0.229	-0.0444	0.728	-0.0041	-0.217	-0.102	-0.753	1	0.232	0.961	0.739	0.115	-0.844 (inactive)
O=C1C=C(c2ccccc2)C(=O)C2=C1CC([C@H]1Oc3ccccc3S(=O)(=O)N3CCC[C@@H]13)=CC2	0.0895	0.506 (inactive)	-0.0918	-0.0485	-0.248	-0.227	-0.247	0.13	0.121	0.0457	-0.105	0.154	-0.263	-0.472	0.316	0.669	-1.32	0.132	0.145	-1.49 (inactive)
COCCCNC(=O)[C@@]1(Sc2ccc(C)cc2)CC(=O)N(Cc2ccccc2C(F)(F)F)[C@@H]1c1ccc(CO)cc1I	0.474	-1.08 (inactive)	-0.402	-0.121	0.175	1.08	0.295	0.188	-1.51	-0.89	-1.39	-2.04	-0.905	-1.75	-1.59	-1.5	-0.288	-1.78	-1.47	0.166 (inactive)
